# The campaign covered roughly 220,000 compounds. About 2,000 (0.91%) were called active. Another 2% or so got no clear call; they are omitted. Rule as the data show it: inconclusive = inhibition above about 80% without an active follow-up result; inactive = below that; test concentration not stated here. A selection follows. Measured potencies and affinities stand elsewhere.
# Assay: M. tuberculosis H37Rv growth inhibitors, H37Rv strain (AID 1626);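 also: bacteria incubated seven days before Alamar blue readout; 0% = bacteria only wells and 100% = bacteria with antibiotic wells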
# Settings: hits give high values, concentration not given here
row,Compound,inhibition
1,O=C(Cn1cnc2c(nnn2-c2ccccc2)c1=O)N1CCOCC1,3.36% (inactive)
2,CCOc1ccc(-n2c(C)nc3c(cnn3-c3ccc(Cl)cc3)c2=O)cc1,-1.94% (inactive)
3,Cc1ccc(OCC(=O)Nc2ccc(N3CCN(C(=O)c4ccc(C)cc4)CC3)cc2)cc1,-3.04% (inactive)
4,Cc1ccccc1OCC(=O)Nc1ccc(N2CCN(S(C)(=O)=O)CC2)cc1,-6.69% (inactive)
5,CCOC(=O)N1CCN(c2cc(C)nc3nc(C)nn23)CC1,-2.69% (inactive)
6,COc1cccc(NC(=O)CSc2nnc(C)s2)c1,-3.98% (inactive)
7,CCSCc1nnc(SCC(=O)Nc2cccc(C(C)=O)c2)n1C,-4.22% (inactive)
8,CCSCc1nnc(SCC(=O)Nc2ccc(OC)cc2)n1C,7.37% (inactive)
9,CSc1cccc(NC(=O)CSc2ccc(C)cc2)c1,52.9% (inactive)
10,Nn1c(CN2CCCCC2)nc2ccccc2c1=O,4.4% (inactive)
11,Cc1csc(NC(=O)CS(=O)(=O)c2ccccc2)n1,-3.27% (inactive)
12,O=C(OCC(=O)N1CCCCCC1)c1ccc([N+](=O)[O-])cc1Cl,20.3% (inactive)
13,OC(COc1ccc(OCc2ccccc2)cc1)CN1CCCCC1 (centres undefined),3.57% (inactive)
14,Cc1ccccc1OCc1nnc(SCC(=O)NCc2ccco2)n1C,-6.74% (inactive)
15,Cc1ccc(S(=O)(=O)NC(CC(C)C)C(=O)Nc2nccs2)cc1 (centres undefined),-11.9% (inactive)
16,COc1ccc(CCNCC(O)Cn2ccc3ccccc32)cc1OC (centres undefined),-9.67% (inactive)
17,COc1ccccc1NCC(O)Cn1c2ccccc2c2ccccc21 (centres undefined),2.53% (inactive)
18,CC(C)N(Cc1cc2ccccc2[nH]c1=O)C(=O)c1cccnc1,-8.2% (inactive)
19,COc1ccc(S(=O)(=O)N2C(=O)/C(=C3\SC(N)=NC3=O)c3ccccc32)cc1,-3.28% (inactive)
20,COc1ccc2nc(/N=C/c3c(C)[nH]n(-c4ccc(C)cc4)c3=O)sc2c1,33% (inactive)
21,CCCCOc1ccc(-c2nc(/C=N/c3nccs3)c(O)o2)cc1,25.4% (inactive)
22,COc1ccc2nc(/N=C/c3c(C)[nH]n(-c4ccc(C)cc4C)c3=O)sc2c1,6.1% (inactive)
23,Oc1oc(-c2ccccc2)nc1/C=N/c1nccs1,-8.45% (inactive)
24,Cc1ccccc1CN1CCN(c2ccc(Cl)cc2)CC1,6.57% (inactive)

row,Compound,inhibition
1,N/C(=N\OS(=O)(=O)c1ccc(Cl)cc1)c1cccnc1,-1.48% (inactive)
2,COCc1nn2c(N)c(C#N)cnc2c1-c1ccccc1,4.73% (inactive)
3,Cc1nn2c(N)c(C#N)cnc2c1-c1ccccc1,-6.08% (inactive)
4,O=C(NCCc1c[nH]c2ccccc12)c1cnccn1,2.35% (inactive)
5,Cc1ccc(NC(=S)NC(CO)C(O)c2ccc([N+](=O)[O-])cc2)cc1 (centres undefined),-9.71% (inactive)
6,O=[N+]([O-])c1ccc(C(O)C(CO)NC(=S)Nc2ccccc2)cc1 (centres undefined),-0.74% (inactive)
7,Cn1cc(C(N)=O)c2ccccc21,-2.82% (inactive)
8,Cn1cc(C(=O)Cc2ccccc2)c2ccccc21,0.26% (inactive)
9,Cn1c(-c2ccccc2)c(C(=O)CC#N)c2ccccc21,7.31% (inactive)
10,CCn1c(-c2ccccc2)c(C(=O)CCl)c2ccccc21,76.1% (inactive)
11,Cc1ccc(-c2ccc(NC(=O)C3C4C=CC(C4)C3C(=O)O)cc2)o1 (centres undefined),66.8% (inactive)
12,COCCCN(CCC#N)C(=O)c1c(-c2c(Cl)cccc2Cl)noc1C,-10.4% (inactive)
13,Cc1cc([N+](=O)[O-])ccc1NC(=O)c1cccc(NC(=O)C(C)C)c1,10.8% (inactive)
14,COc1cc(NC(=O)c2ccc([N+](=O)[O-])cc2)ccc1NC(=O)C(C)C,2.5% (inactive)
15,COc1ccc(NC(=O)CCSc2nnc(C)s2)cc1,-0.89% (inactive)
16,CC(=O)Nc1ccc(S(=O)(=O)N2CCCC(C(=O)O)C2)cc1 (centres undefined),0.58% (inactive)
17,Fc1ccc(Oc2nc(-c3ccccc3)nnc2C(F)(F)F)cc1,-3.97% (inactive)
18,FC(F)(F)c1nnc(-c2ccccc2)nc1Sc1ccc(Cl)cc1,36.4% (inactive)
19,Cc1ccc(Sc2nc(-c3ccccc3)nnc2C(F)(F)F)cc1,13.4% (inactive)
20,CNc1nc(-c2ccccc2)nnc1C(F)(F)F,-2.77% (inactive)
21,FC(F)(F)c1nnc(-c2ccccc2)nc1N1CCCC1,-1.21% (inactive)
22,FC(F)(F)c1cccc(Oc2nc(-c3ccccc3)nnc2C(F)(F)F)c1,8.03% (inactive)
23,COC(=O)CC/C(O)=C1/C(=N)CC(C)(C)CC1=O,-9.88% (inactive)
24,CC1CCN(CCCNC(=O)COc2cc(=O)n(C)c3ccccc23)CC1,-0.28% (inactive)

row,Compound,inhibition
1,O=C(CCn1c(=O)c2sccc2n(CC(=O)OCc2ccccc2)c1=O)NCc1ccccc1,-4.57% (inactive)
2,CC(=O)N(Cc1ccc(F)cc1)C1=C(NCCc2ccccc2)C(=O)c2ccccc2C1=O,16.5% (inactive)
3,CCC(=O)N(C1=C(NC(C)C)C(=O)c2ccccc2C1=O)C(C)C,3.87% (inactive)
4,CCC(=O)N(C1=C(NC)C(=O)c2ccccc2C1=O)C(C)C,2.12% (inactive)
5,CC(=O)N(C1=C(N2CCOCC2)C(=O)c2ccccc2C1=O)c1ccc(C(=O)O)cc1,-1.19% (inactive)
6,CCNC(=O)/C=C1\NC(C)(C)Cc2c1ccc1ccccc21,-3.91% (inactive)
7,O=C1OCCC1Sc1nc2ccccc2s1 (centres undefined),6.97% (inactive)
8,O=C(CN1CCN(Cc2ccccc2Cl)C1=O)NCc1ccccn1,1.55% (inactive)
9,O=C(NCC1CCCO1)C(c1ccc(F)cc1)N(Cc1ccc(F)cc1)C(=O)Cn1nnc(-c2cccs2)n1 (centres undefined),-8.2% (inactive)
10,O=C(NCCc1nc2ccccc2[nH]1)/C(=C/c1ccc2c(c1)OCO2)NC(=O)c1ccccc1Cl,2.62% (inactive)
11,O=C(NCCc1nc2ccccc2[nH]1)/C(=C/c1ccc2c(c1)OCO2)NC(=O)c1ccccc1,1.83% (inactive)
12,Cc1n[nH]c(C)c1Cc1c(F)cccc1Cl,-0.71% (inactive)
13,Nc1nc(N)nc(-c2ccccn2)n1,-3.41% (inactive)
14,CC(NCc1ccc(Cl)cc1Cl)C(O)c1ccccc1 (centres undefined),5.99% (inactive)
15,CC1CCCN(S(=O)(=O)c2ccc3c(c2)CCN3C(=O)C2CCC2)C1 (centres undefined),5.83% (inactive)
16,ONC(=Nc1ccc(Cl)cc1)c1ccc(Cl)cc1,-13.7% (inactive)
17,Cc1nn(-c2ccccc2)c(N)c1C(c1ccccc1)c1c(C)nn(-c2ccccc2)c1N,9.35% (inactive)
18,Cc1ccc(C(c2c(C)nn(-c3ccccc3)c2N)c2c(C)nn(-c3ccccc3)c2N)cc1,6.99% (inactive)
19,C#CCNC(=O)C1CCN(c2cc(C)nc(-c3ccccc3)n2)CC1,-0.44% (inactive)
20,CCOC(=O)c1cc([N+](=O)[O-])sc1NC(=O)c1ccc(S(=O)(=O)N2CC3(C)CC2CC(C)(C)C3)cc1 (centres undefined),-0.55% (inactive)
21,O=C(O)c1ccc(O)c(N2C(=O)Nc3ccccc3N2O)c1,-1.41% (inactive)
22,CC[C@@H]1C=C(C)C[C@H](C)C[C@H](OC)[C@H]2O[C@@](O)(C(=O)C(=O)N3CCCC[C@H]3C(=O)O[C@H](/C(C)=C/[C@@H]3CC[C@@H](O)[C@H](OC)C3)[C@H](C)[C@@H](O)CC1=O)[C@H](C)C[C@@H]2OC,5.69% (inactive)
23,Fc1cccc(CSc2nc3ncc(Cl)cc3[nH]2)c1,-0.1% (inactive)
24,CCc1[nH]c(=S)c(C#N)c2c1CCCC2,-2.7% (inactive)

row,Compound,inhibition
1,COc1cc2cc(/C=C/C(=O)c3ccco3)c(Cl)nc2cc1OC,-1.16% (inactive)
2,CCOc1ccc2nc(Cl)c(/C=C/C(=O)c3ccco3)cc2c1,21.5% (inactive)
3,Cc1cccc2cc(/C=C/C(=O)c3ccco3)c(Cl)nc12,7.5% (inactive)
4,Cc1ccc(N/C=C/C(=O)c2ccco2)c(O)c1,-2.39% (inactive)
5,Cc1nc([N+](=O)[O-])cn1CC(=O)NCCCO,8.65% (inactive)
6,Cc1ccc(-n2c(CNC(=O)c3cccs3)nnc2SCC(=O)NO)cc1,2.75% (inactive)
7,COC(=O)c1ccc(CN2CCN(Cc3ccccc3)C(CCO)C2)cc1 (centres undefined),-3.82% (inactive)
8,COc1ccc(N(C(=O)c2ccco2)C(C(=O)NC2CCCC2)c2ccc(N(C)C)cc2)cc1OC (centres undefined),-5.56% (inactive)
9,COC(=O)Cc1cc(=O)n2[nH]c(C)c(-c3ccccc3)c2n1,-0.6% (inactive)
10,O=c1cc(-c2ccccc2)nc2c(-c3ccccc3)c(C(F)(F)F)[nH]n12,2.66% (inactive)
11,Cc1ccccc1-c1cc2nc(-c3ccc([N+](=O)[O-])cc3)cc(=O)n2[nH]1,-6.76% (inactive)
12,CCCc1cc(=O)n2[nH]c(C)c(-c3ccccc3)c2n1,11.9% (inactive)
13,COc1ccc(CCNCC(O)c2ccccc2)cc1 (centres undefined),-12.7% (inactive)
14,CC(NC(=O)c1ccccc1NC(=O)c1ccncc1)c1ccccc1 (centres undefined),6.19% (inactive)
15,CC(C)OC(=O)/C(=C\c1cccc2ccccc12)NC(=O)c1ccccc1,11.6% (inactive)
16,N/C(=N\OC(=O)c1ccc(Cl)cc1)c1[nH]ncc1Br,-8.82% (inactive)
17,CC(C)(C)NC(=O)c1ccc2c(c1)N(CC(=O)N1CCN(c3ccc(F)cc3)CC1)C(=O)C(C)(C)O2,8.11% (inactive)
18,O=C(O)c1cccc(S(=O)(=O)Nc2ccccc2N2CCOCC2)c1,-1.57% (inactive)
19,Cc1cccc(C(=O)O/N=C(\N)Cc2ccc([N+](=O)[O-])cc2)c1,7.62% (inactive)
20,COc1ccccc1C1(CCN=Cc2ccc(N(C)C)cc2)CCOC(C)(C)C1 (centres undefined),2.7% (inactive)
21,CCC(=O)/C=C1\Sc2ccc(OC)cc2N1CCO,-14.1% (inactive)
22,CCC(/C=C1\Sc2ccc(OC)cc2N1CC)=C\c1sc2ccc(OC)cc2[n+]1CCCS(=O)(=O)[O-],0.61% (inactive)
